# Data as given in PubChem BioAssay (NCATS).
# Where “and” joins values, the source holds several entries; their conditions need not be identical. Identical values can stand only once. Results filed as inconclusive are left out. Entries that show only a call come without a potency. Some structures have more than one record in an assay (separate samples or runs), and their calls can disagree. Values without a mark were called inactive. Calls of active or inactive are those of the source. Calls follow the shape of the dose curve; as a rule, active = well fitted inhibition curve with a large enough effect; inconclusive = small, poorly fitted or top-dose-only effect; inactive = flat fitted curve, though single readings scatter.
# Experiments:
# [1] = system: CRL-7250; experiment: Cytotoxic Profiling of Annotated Libraries Using Quantitative High-Throughput Screening (AID 1296008); conditions: Five cell lines viability, CellTiter-Glo ATP luminescence, 48-72 h; max response: hits give low values
# Summary of the method: (§1)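 Cytotoxicity was measured as CellTiter-Glo ATP luminescence, read after 10 min at room temperature. Compound treatment of the cells lasted 48 or 72 hr at 37 degrees Celsius in a qHTS format.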
# [2] = system: HEK293; experiment: as above; conditions: Five cell lines viability, CellTiter-Glo ATP luminescence, 48-72 h; max response: hits give low values
# Summary of the method: as §1
# [3] = system: HaCat; experiment: as above; conditions: Five cell lines viability, CellTiter-Glo ATP luminescence, 48-72 h; max response: hits give low values
# Summary of the method: as §1
# [4] = system: NIH3T3; experiment: as above; conditions: Five cell lines viability, CellTiter-Glo ATP luminescence, 48-72 h; max response: hits give low values
# Summary of the method: as §1
# [5] = system: HACAT; experiment: qHTS assay to identify novel small-molecules to repurpose for Merkel cell carcinoma treatment (AID 1296009); conditions: MCC and control cell lines, CellTiter-Glo viability, 72 h; at 44.8 µM (top of the series) unless noted
# Summary of the method: (§2)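 After compound transfer in DMSO, plates were kept 72 hr at 37 degree celsius. Luminescent ATP signal from CellTiter-Glo served as viability measure, normalized against DMSO and no-cell controls.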
# [6] = system: MCC-13; experiment: as above; conditions: MCC and control cell lines, CellTiter-Glo viability, 72 h; series mostly up to 46 µM
# Summary of the method: as §2
# [7] = system: MCC-26; experiment: as above; conditions: MCC and control cell lines, CellTiter-Glo viability, 72 h; series mostly up to 46 µM
# Summary of the method: as §2
# [8] = system: W2; experiment: qHTS profiling for inhibitors of Plasmodium falciparum proliferation (AID 504749); conditions: P. falciparum in erythrocytes, SYBR Green DNA, 72 h; series mostly up to 28.7 µM
# Summary of the method: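 Three-day growth assay of blood-stage parasites in erythrocytes (0.3% parasitemia, 2.5% hematocrit) at 37 C, 5% CO2, quantified by SYBR Green DNA staining after overnight detergent lysis.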
# [9] = system: KB-3-1; experiment: Cytotoxic Profiling of Annotated Libraries Using Quantitative High-Throughput Screening (AID 1296008); conditions: Five cell lines viability, CellTiter-Glo ATP luminescence, 48-72 h; max response: hits give low values
# Summary of the method: as §1
# [10] = system: HEK293T; experiment: qHTS assay to identify novel small-molecules to repurpose for Merkel cell carcinoma treatment (AID 1296009); conditions: MCC and control cell lines, CellTiter-Glo viability, 72 h; at 44.8 µM (top of the series) unless noted
# Summary of the method: as §2
# Also: nearly all actives have a fitted effect of over 60% in size.
# Potency is read from the fitted curve at half-maximal effect.
smiles,measurement,setting,value
CC1Cc2ccccc2N1NC(=O)c1ccc(Cl)c(S(N)(=O)=O)c1 (stereo unspecified),max response,[1],-6.14% and 4.23%
same,max response,[2],0.791% and 0.879%
same,max response,[3],-11.1%
same,outcome,[3],inactive
same,max response,[4],3.24% and 4.11%
same,outcome,[5],inactive
same,Potency,[6],inactive
same,Potency,[7],inactive
O=C(NOCC1CC1)c1ccc(F)c(F)c1Nc1ccc(I)cc1Cl,max response,[1],-12.6%
same,Potency,[2],18.7 µM (active)
same,Potency,[3],26.6 µM (active)
same,max response,[3],-17.9%
same,Potency,[7],inactive
C[C@H](Cn1cnc2c(N)ncnc21)OCP(=O)(O)O,Potency,[8],inactive
same,max response,[1],3.36%
same,outcome,[2],inactive
same,outcome,[3],inactive
same,outcome,[9],inactive
same,outcome,[4],inactive
same,outcome,[5],inactive
same,outcome,[10],inactive
same,Potency,[6],inactive
same,Potency,[7],inactive
COc1cc2c(cc1OC)C1CC(=O)C(CC(C)C)CN1CC2 (stereo unspecified),outcome,[1],inactive
same,outcome,[2],inactive
same,outcome,[3],inactive
same,max response,[9],-0.991%
same,outcome,[4],inactive
same,outcome,[5],inactive
same,outcome,[10],inactive
same,Potency,[6],inactive
same,Potency,[7],inactive
Nc1ccn([C@@H]2O[C@H](CO)[C@@H](O)C2O)c(=O)n1 (stereo partly specified),outcome,[1],inactive
same,outcome,[2],inactive
same,outcome,[3],inactive
same,max response,[9],21.2%
same,outcome,[9],inactive
same,outcome,[4],inactive
same,outcome,[5],inactive
same,outcome,[10],inactive
same,Potency,[6],inactive
same,Potency,[7],inactive
COC(=O)C1=C(C)NC(C)=C(C(=O)OCCCN2CCC(c3ccccc3)(c3ccccc3)CC2)C1c1cccc([N+](=O)[O-])c1 (stereo unspecified),Potency,[8],3.38 µM (active)
same,max response,[1],-3.52%
same,Potency,[2],8.41 µM (active)
same,max response,[2],-0.0015%
same,outcome,[3],inactive
same,max response,[9],0.505%
same,outcome,[4],inactive
same,outcome,[5],inactive
same,Potency,[6],inactive
Cc1ccc(C(=O)c2cc(O)c(O)c([N+](=O)[O-])c2)cc1,max response,[1],-7.14%
same,outcome,[2],inactive
same,max response,[3],-18.7%
same,outcome,[3],inactive
same,max response,[4],1.41%
same,outcome,[5],inactive
same,outcome,[10],inactive
same,Potency,[6],inactive
same,Potency,[7],inactive
Cc1nc(Nc2ncc(C(=O)Nc3c(C)cccc3Cl)s2)cc(N2CCN(CCO)CC2)n1,Potency,[1],83.3 nM (active) and 66.8 nM (active) and 259 nM (active)
same,Potency,[2],23.7 µM (active)
same,Potency,[3],0.944 µM (active)
same,max response,[9],-28.1%
same,Potency,[4],59.6 nM (active) and 73.1 nM (active)
same,max response,[4],-106%
same,Potency,[6],168 nM (active)
C[C@@H](N)C1CCC(C(=O)Nc2ccncc2)CC1 (stereo partly specified),max response,[1],-11.2%
same,outcome,[2],inactive
same,outcome,[3],inactive
same,max response,[9],-5.62%
same,max response,[4],-5.63%
same,outcome,[5],inactive
same,outcome,[10],inactive
same,Potency,[6],inactive
same,Potency,[7],inactive
NC(=O)Cc1cccc(C(=O)c2ccccc2)c1N,max response,[1],-2.24% and -8.84%
same,max response,[2],-0.043% and -1.4%
same,max response,[3],-6.4%
same,outcome,[3],inactive
same,max response,[4],1.53% and -19%
same,outcome,[5],inactive
same,Potency,[6],inactive
same,Potency,[7],inactive
N[C@@H](Cc1cc(I)c(Oc2cc(I)c(O)c(I)c2)c(I)c1)C(=O)O,Potency,[8],inactive
same,max response,[1],0.853% and -3.78% and 2.29%
same,max response,[2],0.988% and -21.3% and 2.79%
same,max response,[3],-2.11%
same,outcome,[3],inactive
same,max response,[9],-0.982% and 2.52%
same,outcome,[9],inactive
same,max response,[4],-14.5%
same,outcome,[4],inactive
same,outcome,[5],inactive
same,Potency,[6],inactive
same,Potency,[7],inactive
CCOC(=O)c1c(C)n(C)c2ccc(O)cc12,Potency,[8],inactive
same,max response,[1],3.97% and 0.808%
same,max response,[2],0.41% and 2.4%
same,max response,[3],4.97%
same,outcome,[3],inactive
same,max response,[9],-7.66% and 1.23%
same,max response,[4],-5.37%
same,outcome,[4],inactive
same,outcome,[5],inactive
same,Potency,[6],inactive
c1ccc2[nH]c(-c3cscn3)nc2c1,Potency,[8],inactive
same,max response,[1],-2.24% and 4.16%
same,max response,[2],-22.6% and -4.05%
same,max response,[3],-3.12%
same,outcome,[3],inactive
same,max response,[9],-14.9% and 2.26%
same,max response,[4],2.11% and -9.05%
same,outcome,[5],inactive
same,Potency,[6],inactive
same,Potency,[7],inactive
